Inconclusive results are not listed. Where a call stands in place of a potency, no number is given. Calls of active or inactive are those of the source. Calls come from the whole dose curve.
Potency is the fitted concentration of half-maximal effect.

Chain of Retinoic acid receptor RXR-alpha (Homo sapiens) (P19793 whole entry, looked up): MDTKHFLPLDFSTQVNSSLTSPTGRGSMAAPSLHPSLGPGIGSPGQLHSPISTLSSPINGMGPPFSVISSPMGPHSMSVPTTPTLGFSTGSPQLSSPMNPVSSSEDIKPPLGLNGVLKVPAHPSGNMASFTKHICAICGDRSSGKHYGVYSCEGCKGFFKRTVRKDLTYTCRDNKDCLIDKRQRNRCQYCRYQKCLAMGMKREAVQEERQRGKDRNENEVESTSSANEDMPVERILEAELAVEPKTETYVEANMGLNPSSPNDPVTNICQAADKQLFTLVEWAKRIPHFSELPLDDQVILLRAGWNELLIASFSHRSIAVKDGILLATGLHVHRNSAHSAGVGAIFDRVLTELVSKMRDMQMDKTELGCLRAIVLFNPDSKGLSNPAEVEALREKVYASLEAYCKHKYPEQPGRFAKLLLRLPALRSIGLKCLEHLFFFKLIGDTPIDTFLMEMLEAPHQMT

This test has as its target Retinoic acid receptor RXR-alpha (Homo sapiens) (UniProt P19793). Put plainly: qHTS assay to identify small molecule agonists of the RXR signaling pathway (AID 1159527). Note: nearly all actives have a fitted effect of over 35% in size. The following applies: HEK293T RXRa-UAS-bla, beta-lactamase ratio, 16 h; series mostly up to 76.8 µM. The method, boiled down: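 qHTS of the Tox21 10K library in GeneBLAzer RXR-alpha HEK 293T cells carrying a beta-lactamase reporter […]; 16 hr treatment, 9-cis retinoic acid as agonist control, FRET read-out.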
For orientation: qHTS replaces the single test concentration by a dilution series.
As for `NNc1nnc(NN)c2ccccc12`, the Potency entry is “inactive”.
As for `C=CCCCCCCCCCCCC`, the Potency result is “inactive”.
Regarding `O=C(O)c1ccc(Cl)cc1Cl`, the Potency result is “inactive”.
As for `O=C1CC(c2ccc(Cl)cc2)CC(=O)N1`, the Potency result is “inactive”.
In the case of `Cc1nc2n(c(=O)c1CCN1CCC(c3noc4cc(F)ccc34)CC1)CCC[C@H]2O`, the activation is 4.51% [at 15.8 µM] (inactive).
Regarding `CN(C)C(=O)CNC(=O)Cc1ccccc1`, the Potency entry is “inactive”.
Same read-out and setting: next, `C=C(C)C(=O)OCC(C)(C)COC(=O)C(=C)C`: “inactive”; `O=C(O)c1cc(Cl)cc([N+](=O)[O-])c1Cl`: “inactive”.
Same read-out and setting: the result for `O=S(=O)(O)c1ccc2cc(O)c(S(=O)(=O)O)cc2c1` reads “inactive”.
On to `On1nnc2ccccc21`, for which the Potency is 4.9 µM (active).
Same read-out and setting: next, `CN=C(NC#N)Nc1ccc(C2=NNC(=O)CC2C)cc1` (configuration not stated): “inactive”; `CC(=O)Nc1cccc(C)c1`: “inactive”.
On to `CCc1ccc(C=O)cc1`, for which the Potency result is “inactive”.
Consider `CC/C=C\CC1=C(C)CCC1=O`, for which the Potency result is “inactive”.
Turning to `OC[C@H](Cc1cccc(O)c1)[C@H](CO)Cc1cccc(O)c1`, the Potency result was “inactive”.
In the case of `COc1ccc(Br)c(C)c1`, the Potency entry was “inactive”.
Still for that read-out and setting: next, `Cc1ccc(C=O)cc1C`: “inactive”.
On the same count and under the same terms, the result for `CCCC/C=C\CCCCCCCCCC=O` reads “inactive”.
In the case of `COc1cc2c(cc1OC)[C@@H]1CC(=O)[C@@H](CC(C)C)CN1CC2`, the Potency entry was “inactive”.
Regarding `c1ccc2nccnc2c1`, the Potency entry was “inactive”.
Still for that read-out and setting: next, `Cc1ccc2ccc(Cl)cc2n1`: “inactive”.
For `CC(=O)OC(C)OC(=O)C(C)c1ccc(-c2ccccc2)c(F)c1` (configuration not stated), the Potency result was “inactive”.
Still for that read-out and setting: next, `CC(C)(C)c1nnc(NS(=O)(=O)c2ccc(N)cc2)s1`: “inactive”; `CCn1ccc(NS(=O)(=O)c2ccc(N)cc2)nc1=O`: “inactive”; `COc1ccc2c(c1)C(=O)N(CCc1ccc(S(=O)(=O)NC(=O)NC3CCCCC3)cc1)C(=O)C2(C)C`: “inactive”.
Still for that read-out and setting: the result for `Cc1ccc2c(c1)OCC(=O)CO2` reads “inactive”; that for `Cc1ccc(S(=O)(=O)O)c(C)c1`, “inactive”.
Consider `Cc1cc2cc3c(C)cc(=O)oc3c(C)c2o1`, for which the Potency result was “inactive”.
Same read-out and setting: next, `COc1nccnc1NS(=O)(=O)c1ccc(N)cc1`: “inactive”; `C=C(C)C1CCC(C)(O)CC1` (configuration not stated): “inactive”; `CC(C)N(c1ccccc1)C(C)C`: “inactive”.
On the same count and under the same terms, the result for `CC(C)c1ccc2cc(C(C)C)ccc2c1` reads “inactive”.
As for `C=C(C)C(=O)OCCOP(=O)(O)OCCOC(=O)C(=C)C`, the Potency result is “inactive”.
Regarding `Cc1cc(Cl)c(C)cc1Cl`, the Potency result was “inactive”.
Same read-out and setting: the result for `O=C(O)Cc1cn(-c2ccccc2)nc1-c1ccc(Cl)cc1` reads “inactive”; that for `COC(=O)CCc1ccc(OCC(O)CNC(C)C)cc1` (configuration not stated), “inactive”.
Take `COc1ccc(-c2cc(=O)c3c(O)cc(O[C@@H]4O[C@H](CO[C@@H]5O[C@@H](C)[C@H](O)[C@@H](O)[C@H]5O)[C@@H](O)[C@H](O)[C@H]4O)cc3o2)cc1O`: the Potency entry was “inactive”.

The values above are taken from PubChem BioAssay (Tox21).
